Screening data (PubChem BioAssay)
NCOA1 inh = inhibitors of human steroid receptor coactivator 1 (SRC1); Q15788; actives 0.12% (n = 360,000); inhibition, % at 3.6 µM; HEK293 GAL4-SRC1 luciferase reporter, luminescence;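 active = inhibition above the campaign mean plus 3 SD, with each screening campaign given its own cutoff, cut at about 60% in these data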
Gli-Sufu block = antagonists of Gli-Sufu signaling; actives 0.74% (n = 340,000); inhibition, % at 5 µM; Sufu-KO-LIGHT fibroblasts, Gli luciferase reporter luminescence;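 active = inhibition above about 55%, limit read from the data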
SRC3 inh = human NCOA3 inhibition. inhibition, % at 3.6 µM. actives 0.17% (n = 360,000). HEK293 GAL4-SRC3 luciferase reporter, luminescence. Q9Y6Q9;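 active = inhibition above a per-campaign cutoff, the mean of all compounds plus 3 SD, cut at about 60% in these data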;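 note: higher means less SRC3-driven luciferase light from the GAL4 reporter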
NR5A2 inv ag = NR5A2 inverse agonism in reporter assay | actives 0.13% (n = 360,000) | HEK293T StAR-luciferase reporter, LRH-1 transfected, 24 h | inhibition, % at 3.6 µM;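 active = inhibition above the mean inhibition of all tested compounds plus 3 SD, cut at about 73% in these data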
Target sequence (O00482 whole entry, looked up): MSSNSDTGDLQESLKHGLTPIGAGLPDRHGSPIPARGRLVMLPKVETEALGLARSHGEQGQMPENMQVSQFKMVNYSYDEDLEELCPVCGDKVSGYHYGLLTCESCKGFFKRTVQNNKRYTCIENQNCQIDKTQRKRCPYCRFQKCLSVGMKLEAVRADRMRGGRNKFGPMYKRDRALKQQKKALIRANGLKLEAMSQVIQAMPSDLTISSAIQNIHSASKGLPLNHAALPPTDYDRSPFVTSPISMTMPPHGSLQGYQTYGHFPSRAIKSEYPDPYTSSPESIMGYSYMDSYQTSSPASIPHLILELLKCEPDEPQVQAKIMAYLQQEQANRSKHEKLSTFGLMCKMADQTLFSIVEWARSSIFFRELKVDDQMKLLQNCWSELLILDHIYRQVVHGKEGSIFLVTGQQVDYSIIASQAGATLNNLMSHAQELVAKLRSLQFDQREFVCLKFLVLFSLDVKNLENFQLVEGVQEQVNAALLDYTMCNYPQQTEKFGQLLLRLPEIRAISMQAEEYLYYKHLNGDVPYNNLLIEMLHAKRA
SRC2 inh = human SRC2 (NCOA2) inhibition; HEK293 GAL4-SRC2 luciferase reporter, luminescence; inhibition, % at 9 µM; actives 0.17% (n = 370,000);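 active = inhibition above the mean inhibition of all tested compounds plus 3 SD, set per campaign, cut at about 52% in these data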
COUP-TFII inh = blocks human COUP-TFII nuclear receptor | P24468 | HEK293T NGFI-A luciferase reporter, luminescence | inhibition, % at 8.6 µM | actives 0.7% (n = 370,000);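 active = inhibition above a per-plate cutoff, mean inhibition of test wells between control levels plus 3 SD, cut at about 38% in these data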;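 note: cells cotransfected with COUP-TFII expression vector driving the NGFI-A reporter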
Gal4-VP16 ctr = counter-screen for COUP-TFII antagonists: inhibitors of VP16; AID 687007; inhibition, % at 8.5 µM; actives 25% (n = 2,500); shares compounds with COUP-TFII inh; HEK293 Gal4-VP16 luciferase reporter, luminescence; in the data active = inhibition above about 13%
COUP-TFII conf = confirmation of human COUP-TFII (NR2F2) inhibitors. inhibition, % at 8.5 µM. HEK293 NGFI-A luciferase reporter, luminescence. actives 45% (n = 2,500). shares compounds with COUP-TFII inh;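 active = mean inhibition over three repeats above a set limit taken from the earlier primary screen, cut at about 38% in these data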
Each line names hits and unclear results; the compound was inactive in the other large screens (follow-up assays come after a bar, where shown). Shown are actives, neighbours in structure and some others; about 1.3% of the full set was active somewhere.

FC(F)(F)c1cc(CNC2CCC23CCC(c2ccccc2)CC3)ccc1Cl (stereo unspecified)	none (no result: NCOA1 inh, Gli-Sufu block, SRC3 inh, NR5A2 inv ag, SRC2 inh)
Cc1ccccc1Cn1cnc2c(cnn2C(C)(C)C)c1=O	none
COc1ccccc1NC(=O)O[C@@H]1CC[C@@]23CCCN2C(=O)CCC[C@H]3C1	none (no result: NCOA1 inh, Gli-Sufu block, SRC3 inh, NR5A2 inv ag, SRC2 inh)
COc1ccc(-c2cn3c(C)c(C(=O)Nc4ccncc4)sc3n2)cc1	COUP-TFII inh 47.2 | Gal4-VP16 ctr inactive | COUP-TFII conf inactive
COC(=O)c1ccc(Oc2ccc(S(=O)(=O)N3CCCCC3)cc2N)cc1	COUP-TFII inh 39 | Gal4-VP16 ctr inactive | COUP-TFII conf inactive
CC(C)C[C@@H]1NC(=O)[C@H]2C[C@@]3(C)c4ccccc4N[C@H]3N2C1=O	none (no result: NCOA1 inh, Gli-Sufu block, SRC3 inh, NR5A2 inv ag)
CC(C)Cn1c(N)c(C(=O)CSc2ccccc2)c(=O)n(C)c1=O	none
Cn1cccc1C(=O)N1CCN(S(=O)(=O)c2ccc(C(C)(C)C)cc2)CC1	none (no result: NCOA1 inh, Gli-Sufu block, SRC3 inh, NR5A2 inv ag)
COCCN1CCN(C(=O)c2ccc3nc(Cc4ccc(OC)c(OC)c4)oc3c2)CC1	COUP-TFII inh 49 | Gal4-VP16 ctr inactive | COUP-TFII conf 48
O=S(=O)(Nc1cc(Sc2ncn[nH]2)c(O)c2ccccc12)c1ccccc1	NCOA1 inh 89, SRC3 inh 84, NR5A2 inv ag 89, SRC2 inh 70, COUP-TFII inh 72 | Gal4-VP16 ctr inactive | COUP-TFII conf inactive
Cc1cc(/C=C2/C(=O)NN(c3ccccc3)C2=O)c(C)n1-c1cccc(O)c1	COUP-TFII inh 40.6 | Gal4-VP16 ctr inactive | COUP-TFII conf 39.2
NC1=NC[C@H](Cc2ccc(O)cc2)N1CCCCC1CCCCC1	Gli-Sufu block 59, COUP-TFII inh 38 | Gal4-VP16 ctr 15 | COUP-TFII conf inactive
Cc1ccc(NC(=O)c2cnc(N3CCN(c4ccccn4)CC3)c3ccccc23)c(Br)c1	COUP-TFII inh 38 | Gal4-VP16 ctr inactive | COUP-TFII conf 39
C[N+](C)(C)CCC(=O)N1C/C(=C/c2ccccc2)C(=O)/C(=C\c2ccccc2)C1	COUP-TFII inh 72 | Gal4-VP16 ctr 22 | COUP-TFII conf inactive
CCCC(=O)N1CCC[C@]2(CC[C@@H](CCC(C)=O)O2)C1	none (no result: NCOA1 inh, Gli-Sufu block, SRC3 inh, NR5A2 inv ag)
COc1ccccc1NC(=O)C(C)OC(=O)c1cc2ccccc2[nH]1 (stereo unspecified)	COUP-TFII inh 38 | Gal4-VP16 ctr inactive | COUP-TFII conf 42
N#Cc1cccc(OC[C@@H](O)CN2CCC(C(O)(c3ccccc3)c3ccccc3)CC2)c1	none (no result: NCOA1 inh, Gli-Sufu block, SRC3 inh, NR5A2 inv ag)
Cc1csc(NC(=O)CCc2c(C)nc3cc(-c4ccc(Cl)cc4)nn3c2C)n1	SRC2 inh 66, COUP-TFII inh 49 | Gal4-VP16 ctr inactive | COUP-TFII conf inactive
COc1ccc(OC)c(CC(=O)Nc2ccc3c(c2)c(=O)n(C)n3Cc2cccc(C(F)(F)F)c2)c1	SRC2 inh 57.8, COUP-TFII inh 83.1 (no result: Gli-Sufu block) | Gal4-VP16 ctr inactive | COUP-TFII conf inactive
O=C(Cc1nnc(NC(=O)c2ccccc2)s1)N/N=C\c1ccc(O)c(O)c1	none
CC(=O)Nc1c(-c2ccc(C)cc2)nc2ncccn12	none (no result: NCOA1 inh, Gli-Sufu block, SRC3 inh, NR5A2 inv ag)
O=C(O)c1ccc(C=Nn2c(-c3ccc(F)cc3)n[nH]c2=S)cc1	none (no result: NCOA1 inh, Gli-Sufu block, SRC3 inh, NR5A2 inv ag)
COc1ccc(C=Cc2ccc3ccccc3n2)c(OC)c1	COUP-TFII inh 47 (no result: Gli-Sufu block) | Gal4-VP16 ctr inactive | COUP-TFII conf inactive
c1ccc(CCNc2nc(-c3ccccn3)nc3ccccc23)cc1	COUP-TFII inh 50 | Gal4-VP16 ctr inactive | COUP-TFII conf inactive
COc1ccc2[nH]c3c(N4CC(C)OC(C)C4)ncnc3c2c1 (stereo unspecified)	none (no result: NCOA1 inh, SRC3 inh, NR5A2 inv ag)
Oc1ccc2ccccc2c1CN1CCCCC1	COUP-TFII inh 45 | Gal4-VP16 ctr inactive | COUP-TFII conf inactive
CC1(Cc2cccc(F)c2)C(=O)Nc2ccc(-c3cccnc3)cc21 (stereo unspecified)	COUP-TFII inh 48 (no result: Gli-Sufu block) | Gal4-VP16 ctr inactive | COUP-TFII conf inactive
O=C(NCc1cccnc1)c1c[nH]c2cc3c(cc2c1=O)OCCO3	COUP-TFII inh 39 | Gal4-VP16 ctr inactive | COUP-TFII conf inactive
C=CCOc1ccccc1CNCCc1ccc(S(N)(=O)=O)cc1	none
CCOC(=O)N1CCC(Nc2ncnc3c2cnn3-c2ccc(C)cc2C)CC1	COUP-TFII inh 59 | Gal4-VP16 ctr inactive | COUP-TFII conf 43
CCOc1ccc(OCCSc2nc3ccccc3[nH]2)cc1	none
CC(C)CN1C(=O)C[C@]2(C(=O)N(C)c3ccc(NS(=O)(=O)C4CC4)cc32)C1c1ccccc1 (stereo partly specified)	none (no result: NCOA1 inh, Gli-Sufu block, SRC3 inh, NR5A2 inv ag)
Cc1ccc(NC(=O)C2(C)CCN2C(=O)C2(c3ccc(Cl)cc3)CC2)cc1 (stereo unspecified)	none (no result: Gli-Sufu block)
CCC1Sc2ccc(S(=O)(=O)Nc3ccc(OC)c(OC)c3)cc2NC1=O (stereo unspecified)	COUP-TFII inh 52 | Gal4-VP16 ctr inactive | COUP-TFII conf inactive
CCc1ccc(Nc2n[n+](-c3ccccc3)c(-c3c(Cl)cccc3Cl)s2)cc1	COUP-TFII inh 66 | Gal4-VP16 ctr 16 | COUP-TFII conf inactive
OC(CNc1ncnc2sccc12)c1ccccc1 (stereo unspecified)	COUP-TFII inh 40 | Gal4-VP16 ctr inactive | COUP-TFII conf inactive
COc1ccc(OC)c(/C=C/c2ccc3cccc(O)c3n2)c1	none (no result: Gli-Sufu block)
CC(=O)N1CCc2cc(S(=O)(=O)NC(C)c3ccccc3)ccc21 (stereo unspecified)	none
Cc1ccc(S(=O)(=O)N2CCCC2C(c2ccccc2O)c2cn(C)c3ccccc23)cc1 (stereo unspecified)	none (no result: NCOA1 inh, Gli-Sufu block, SRC3 inh, NR5A2 inv ag)
Cc1ccccc1NC(=O)COC(=O)C1=COCCO1	none
CC(C)(C)c1ccc(C(=O)Nc2cccc3c(=O)[nH][nH]c(=O)c23)cc1	COUP-TFII inh 48 | Gal4-VP16 ctr inactive | COUP-TFII conf 54
COc1ccc(NC(=O)N2CCN(c3nc(-c4cccc(OC)c4)cs3)CC2)cc1	COUP-TFII inh 40 | Gal4-VP16 ctr inactive | COUP-TFII conf inactive
COC(=O)[C@]12C[C@H](CC(=O)NCCCCc3ccccc3)C(=O)N(CCC3=CCCCC3)C1=C[C@H](COCc1ccccc1)O[C@@H]2C	none (no result: NCOA1 inh, Gli-Sufu block, SRC3 inh, NR5A2 inv ag)
CCN(CC)C(=O)CC[C@H]1CC[C@]2(CCCN(CC3CC3)C2)O1	none (no result: NCOA1 inh, Gli-Sufu block, SRC3 inh, NR5A2 inv ag)
CC1CN(c2ccnc3cc(Cl)ccc23)CCN1C(=O)c1ccc(Cl)cc1 (stereo unspecified)	COUP-TFII inh 50 (no result: NCOA1 inh, Gli-Sufu block, SRC3 inh, NR5A2 inv ag, SRC2 inh) | Gal4-VP16 ctr inactive | COUP-TFII conf inactive
CN(C(=O)c1cccc(NC(=O)Cc2ccc(NC(=O)C3CCCN(C(=O)CCc4ccccc4)C3)cc2)c1)C1CCCC1 (stereo unspecified)	COUP-TFII inh 57.8 | Gal4-VP16 ctr inactive | COUP-TFII conf 50.7
CC(C)(C)c1ccc(-n2ncc3c2CCCC3NC(=O)CCC2=NNC(=O)CC2)cc1 (stereo unspecified)	COUP-TFII inh 39 (no result: Gli-Sufu block) | Gal4-VP16 ctr inactive | COUP-TFII conf inactive
